Inhibition data for 28 compounds are collected here from PubChem BioAssay AID777 (Sanford-Burnham Center for Chemical Genomics, 2007).

Out of some 96,000 compounds screened, about 19,000 (20%) were called active. These entries were drawn from the full list. Values without a mark were called inactive.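 How the source made its calls: active means blocking of liver enzyme CYP2C9 beyond about 50% at 5 µM (limit read from the data); inactive means the rest.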

Chain of Cytochrome P450 2C9 (Homo sapiens) (P11712 whole entry, looked up): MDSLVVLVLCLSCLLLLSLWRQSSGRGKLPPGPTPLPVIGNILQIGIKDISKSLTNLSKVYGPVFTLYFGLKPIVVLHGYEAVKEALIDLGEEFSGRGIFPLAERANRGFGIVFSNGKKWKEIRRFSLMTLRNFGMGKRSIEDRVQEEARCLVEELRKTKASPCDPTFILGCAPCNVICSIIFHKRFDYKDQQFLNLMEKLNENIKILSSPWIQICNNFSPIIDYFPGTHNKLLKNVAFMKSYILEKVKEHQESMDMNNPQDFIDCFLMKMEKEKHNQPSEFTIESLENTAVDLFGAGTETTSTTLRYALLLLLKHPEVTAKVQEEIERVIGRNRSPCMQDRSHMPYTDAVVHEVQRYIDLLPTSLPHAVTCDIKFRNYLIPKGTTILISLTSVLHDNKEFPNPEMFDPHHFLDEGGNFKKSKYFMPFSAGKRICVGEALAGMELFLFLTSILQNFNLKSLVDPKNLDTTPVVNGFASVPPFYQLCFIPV

The assay addresses Cytochrome P450 2C9 (Homo sapiens) (UniProt P11712). As to the kind of experiment: blockers of cytochrome P450 2C9 activity – biochemical, luminescence, ADME assay, primary screen (AID 777). The conditions noted are these: CYP2C9 Supersomes, luciferin-H conversion, at 5 µM, stronger effect = higher value.
What is called inhibition is the drop in the measured response relative to a control, in per cent. Consider `C=C(C)Cn1c(N2CCN(CC)CC2)nc2c1c(=O)[nH]c(=O)n2C`, for which the inhibition is -14.5%.

As to `Cn1c(=O)c2c(nc(SCC(=O)Nc3ccccc3N3CCCCC3)n2C)n(C)c1=O`, the inhibition was 93.9% (active).

With `O=C(N1CCOCC1)N1CCOCC1`, the inhibition was -8.2%.

On to `CCSc1nnc(NC(=O)c2ccc(C)cc2)s1`, for which the inhibition was 38%.

Regarding `COc1ccccc1C(=O)Nc1ccc(NC(=O)c2ccco2)c(C)c1`, the inhibition was -177%.

`Cc1ccc(C(=O)OC2=CC(=O)CC(C)(C)C2)cc1`: the inhibition is 28.3%.

With `FC(F)(F)c1nc2ccccc2nc1N/N=C/c1ccc(Cl)cc1`, the inhibition was 21.3%.

Take `Cn1c(=O)n(CCc2ccccc2)c(=O)c2c1nc1n2CCCN1c1ccccc1`: the inhibition is 14.3%.

For the compound `CCOC(=O)c1cc(C)sc1NC(=O)C1CCC1`, the inhibition is 42.3%.

With `COc1ccccc1CSc1nc2ccccc2[nH]1`, the inhibition is 43.6%.

Regarding `O=c1c2ccccc2nc2n1C(CSc1ccc(Cl)cc1)CN2` (stereo not drawn), the inhibition is -1.6%.

For `O=[N+]([O-])c1ccccc1OCCCCN1CCCCC1`, the inhibition is -4%.

Take `Clc1ccccc1SCc1nc2ccccc2[nH]1`: the inhibition is 36.9%.

Regarding `CCOc1ccc(Nc2oc(Cc3ccccc3)nc2C#N)cc1`, the inhibition was 78.1% (active).

For `COc1cccc(-n2c(Cc3cc(=O)[nH]c(=O)[nH]3)nnc2SCC(=O)Nc2ccccc2)c1`, the inhibition is -48.2%.

As to `CCC(c1nnnn1C1CCCC1)N1CCN(C(=O)c2ccco2)CC1` (stereo not drawn), the inhibition is 84.4% (active).

For the compound `O=C(NCCCCCCCCCNC(=O)C(F)(F)F)C(F)(F)F`, the inhibition was 11.2%.

In the case of `Cc1ccc(S(=O)(=O)Nc2ccc3ncccc3c2)cc1`, the inhibition is 84.1% (active).

As for `Cc1c(NC(=O)/C=C/C(=O)O)cccc1[N+](=O)[O-]`, the inhibition is -2.8%.

Turning to `CCOC(=O)C1CCCN(C(=O)c2ccc(CS(=O)(=O)c3ccc(Br)cc3)o2)C1` (stereo not drawn), the inhibition was 49.8%.

Turning to `COCCNC(=O)COc1ccc(C)c(C)c1`, the inhibition was -28.7%.

Take `Cc1cccc(NC(=O)C(C)N2C(=O)C3C4CC(C(Br)C4Br)C3C2=O)c1` (stereo not drawn): the inhibition was 51.6% (active).

Consider `Cc1[nH]c(=O)c(C(=O)/C=C/c2ccccc2)c2c1CCCC2`, for which the inhibition was -14.6%.

Consider `COc1ccc(-n2nc3c(c2NC(=O)Cc2cccc(C)c2)CS(=O)C3)cc1` (stereo not drawn), for which the inhibition is -1.9%.

`COc1cccc(-n2cc(C(=O)O)c3ccccc3c2=O)c1`: the inhibition was 0.5%.

In the case of `CCCCCCC(=O)N(O)C1CC(=O)N(c2ccccc2)C1=O` (stereo not drawn), the inhibition is -18.5%.

Regarding `CCOC(=O)c1cc2cc(C)ccc2[nH]1`, the inhibition was 13.9%.

`COc1ccccc1C1/C(=C(/O)c2ccc(OC(C)C)cc2)C(=O)C(=O)N1c1cc(C)on1` (stereo not drawn): the inhibition is -0.1%.
